Only some compounds are listed: those with a hit (about 27% of all), similar ones and a draw of the others.
Cav3 T inh: Cav3.2 calcium influx blockers – cell-based, Fluo-4 calcium fluorescence, FDSS, MLSMR library, primary screen; Voltage-dependent T-type calcium channel subunit alpha-1H (Homo sapiens), O95180; Cav3.2-expressing cells; hits give low values; B-score at 10 µM; 100,000 compounds, 4% hits; AID 449739, 2010;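 active = single-dose well whose peak fluorescence ratio is a statistical outlier from its plate by either plate-standardised score or position-corrected B-score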
CYP2C9 act: human CYP2C9 activators, primary screen, biochemical, luminescence | 96,000 compounds, 1.4% hits | activation factor at 5 µM | Cytochrome P450 2C9 (Homo sapiens), P11712 | recombinant CYP2C9, luciferin-H conversion; hits give high values; factor 1 = untreated enzyme, 0 = blocked | AID 1024, 2008;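 active = activation factor of 2 or more for CYP2C9 at a 5 µM dose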;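 also: 0 = sulfaphenazole-blocked wells and 1 = vehicle-only wells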
CYP2C9 inhib: blockers of cytochrome P450 2C9 activity – biochemical, luminescence, ADME assay, primary screen; P11712; CYP2C9 Supersomes, luciferin-H conversion; inhibition, % at 5 µM; 96,000 compounds, 20% hits; AID 777, 2007;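 active = blocking of liver enzyme CYP2C9 beyond about 50% at 5 µM, limit read from the data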
CYP2C19 inhib: blockers of cytochrome P450 2C19 activity – biochemical, luminescence, ADME assay, primary screen | P33261 | CYP2C19 Supersomes, luciferin-H EGE luminescence, 30 min | inhibition, % at 5 µM | 96,000 compounds, 21% hits;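 active = CYP2C19 inhibition above a set limit at 5 µM in the primary screen, cut at about 50% in these data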;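 also: plate controls were negative control wells for no effect and 2.5 mM tranylcypromine positive control for full effect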
Target sequence (P33261 whole entry, looked up): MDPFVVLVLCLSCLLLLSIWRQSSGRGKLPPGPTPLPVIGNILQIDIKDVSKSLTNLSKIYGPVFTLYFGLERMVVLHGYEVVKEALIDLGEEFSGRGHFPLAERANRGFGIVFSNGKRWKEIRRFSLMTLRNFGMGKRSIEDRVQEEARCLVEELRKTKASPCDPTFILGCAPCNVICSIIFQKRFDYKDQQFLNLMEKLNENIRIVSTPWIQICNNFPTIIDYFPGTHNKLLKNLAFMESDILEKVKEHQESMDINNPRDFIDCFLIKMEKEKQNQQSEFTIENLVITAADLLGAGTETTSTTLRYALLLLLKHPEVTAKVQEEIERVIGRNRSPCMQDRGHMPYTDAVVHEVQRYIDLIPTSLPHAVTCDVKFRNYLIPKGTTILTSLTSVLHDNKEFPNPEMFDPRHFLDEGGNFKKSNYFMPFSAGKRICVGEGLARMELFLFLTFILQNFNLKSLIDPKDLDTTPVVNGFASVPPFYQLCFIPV
CYP2C19 act: human CYP2C19 activators, primary screen, biochemical, luminescence; recombinant CYP2C19, luciferin-H EGE luminescence; hits give high values; 0 = fully inhibited enzyme, 1 = untreated enzyme; activation factor at 5 µM; AID 1025, 2008; 96,000 tested, under 10 active;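 active = activation factor of at least 2 at 5 µM in the primary screen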;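 also: 0 = wells with 2.5 mM tranylcypromine and 1 = vehicle-only wells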
Numbers without * were called inactive; x = no result given.

SMILES	Cav3 T inh	CYP2C9 act	CYP2C9 inhib	CYP2C19 inhib	CYP2C19 act
C=CCNc1nc(Nc2ccc(OC)cc2)nc(OCC)n1	-2.1	1	3	10	0.9
COc1ccc(OC)c(S(=O)(=O)NCc2ccccc2)c1	-0.36	1.2	-16	96*	0
N#Cc1cc(C(=O)c2cc(Br)ccc2O)cn(C2CCCCC2)c1=O	1	1.1	-13	-13	1.1
CCCn1nc(CC(=O)OCC)c2ccccc2c1=O	-0.16	0.8	23	17	0.8
Cc1cccc2cc(CN(Cc3cccnc3)C(=O)c3ccccc3F)c(Cl)nc12	-0.25	0.4	55*	68*	0.3
COc1ccccc1N(CN1CCCC1=O)C(=O)COc1ccccc1	0.34	0.9	7	8	0.9
CCCS(=O)(=O)N1CCCC(C(=O)NCCCN2CCN(c3ccccc3F)CC2)C1 (stereo not given)	0.57	1	2	0	1
CSc1ccc(Cl)c(C(=O)Nc2ccc(OCC(N)=O)cc2)c1	0.69	1.4	-44	3	1
O=C(Nc1ccc(F)cc1F)c1cc(-c2ccco2)on1	-1.1	1.7	-71	-3	1
CCC(CC)C(=O)N(CCc1ccc(OC)cc1)Cc1nc2ccccc2c(=O)[nH]1	-2.8	0.6	44	32	0.7
COc1ccc(NC(=O)CSc2ncc(-c3ccc(F)cc3)n2Cc2ccco2)cc1	0.082	x	x	x	x
COc1cc(CCNc2ccc3nnc(-c4ccccc4)n3n2)cc(OC)c1OC	1.1	x	x	x	x
C=CCn1c(-c2ccc(N)cc2)nc2ccccc21	0.32	0.7	33	23	0.8
CCc1ccc(N2C(=O)c3ccc4c5c(ccc(c35)C2=O)CC4)cc1	0.3	0.8	19	29	0.7
COc1cc(C)c(C(=O)Oc2cc(C)c(C(=O)O)c(O)c2)c(O)c1	-4.8*	x	x	x	x
CCOC(=O)c1c(C)[nH]c(C)c1C(=O)COC(=O)c1ccc(Cl)c(S(=O)(=O)NCc2ccccc2)c1	-4.1	0.2	80*	82*	0.2
Cc1cccc(NC(=O)/C(=C\c2ccco2)NC(=O)c2cccs2)c1	-0.27	0.9	13	14	0.9
Cc1ccnc(NC(=O)CCC(=O)N(CC(=O)NC2CCCCC2)c2cccc(C)c2C)c1	-6.4*	0.4	56*	42	0.6
Fc1ccc(CN2CCCCCC2)c(F)c1	-0.0068	0.6	44	26	0.7
CC(C)Cc1nnc(NS(=O)(=O)Cc2ccccc2)s1	-0.7	0.4	63*	4	1
Nc1nnc(SCC(=O)NC23CC4CC(CC(C4)C2)C3)s1	-0.96	0.9	9	16	0.8
Cc1cccc(C)c1NC1=NC(=S)N(c2ccccc2)C12CCOC(C)(C)C2 (stereo not given)	-0.84	0.8	19	4	1
Cc1ccc2cc(C)c3nnc(SCC(=O)Nc4nc5c(s4)CCCC5)n3c2c1C	-5.3*	0.5	50*	40	0.6
O=C1C=C(NCc2ccc(Cl)c(Cl)c2)C2(CCCCC2)O1	-3.2	0.6	38	77*	0.2
Clc1ccc(CSc2nnc(-c3cccnc3)n2Cc2ccco2)c(Cl)c1	-4	0.4	62*	75*	0.2
SMILES	Cav3 T inh	CYP2C9 act	CYP2C9 inhib	CYP2C19 inhib	CYP2C19 act
O=C(CCSc1nnc(-c2ccncc2)o1)Nc1ccc(Cl)cc1	x	0.2	84*	96*	0
Cc1ccc(C(C)C)c(OCc2ccc(-c3nnco3)cc2)c1	0.048	0.6	40	86*	0.1
CCCCC12CN3CC(C)(CN(C1)C31C(=O)N(C)c3ccc(C)cc31)C2=O (stereo not given)	-0.55	x	x	x	x
CCOC(=O)c1c(=O)n(O)c2ccc(OC)cc2[n+]1[O-]	-0.91	1	-4	-1	1
CCCCn1c(SCC(N)=O)nnc1-c1ccco1	1	0.9	13	8	0.9
CCOc1ccc(N(CC(=O)NC(C)CC)S(=O)(=O)c2c(C)noc2C)cc1 (stereo not given)	0.93	0.7	28	64*	0.4
Nn1c(SCc2cccc3ccccc23)nnc1-c1ccco1	0.088	2.6*	-164	36	0.6
Cc1ccc2[nH]c3c(c2c1)CC/C(=C/c1ccccc1)C3=O	-0.019	0.7	29	40	0.6
O=C(CCC1COc2ccccc2O1)Nc1ccccn1 (stereo not given)	-1.1	1	1	44	0.6
